# Test results from PubChem BioAssay (NCATS).
# Values without a mark were called inactive.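 How the source made its calls: active means compounds whose dose series gives a full or clear partial fitted curve of increased nuclear translocation; inconclusive means weak partial curve or effect only at the top dose; inactive means no dose-dependent translocation response.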
# Biological target: Glucocorticoid receptor (Homo sapiens) (UniProt P04150)
# Assay: GR-GFP Redistribution (AID 450)
# Settings: U2OS GR-GFP nuclear translocation, laser cytometry, 2 h; series mostly up to 20.6 µM
# Potency means the concentration at half of the fitted maximal effect.
# Chain of Glucocorticoid receptor (Homo sapiens) (P04150 whole entry, looked up): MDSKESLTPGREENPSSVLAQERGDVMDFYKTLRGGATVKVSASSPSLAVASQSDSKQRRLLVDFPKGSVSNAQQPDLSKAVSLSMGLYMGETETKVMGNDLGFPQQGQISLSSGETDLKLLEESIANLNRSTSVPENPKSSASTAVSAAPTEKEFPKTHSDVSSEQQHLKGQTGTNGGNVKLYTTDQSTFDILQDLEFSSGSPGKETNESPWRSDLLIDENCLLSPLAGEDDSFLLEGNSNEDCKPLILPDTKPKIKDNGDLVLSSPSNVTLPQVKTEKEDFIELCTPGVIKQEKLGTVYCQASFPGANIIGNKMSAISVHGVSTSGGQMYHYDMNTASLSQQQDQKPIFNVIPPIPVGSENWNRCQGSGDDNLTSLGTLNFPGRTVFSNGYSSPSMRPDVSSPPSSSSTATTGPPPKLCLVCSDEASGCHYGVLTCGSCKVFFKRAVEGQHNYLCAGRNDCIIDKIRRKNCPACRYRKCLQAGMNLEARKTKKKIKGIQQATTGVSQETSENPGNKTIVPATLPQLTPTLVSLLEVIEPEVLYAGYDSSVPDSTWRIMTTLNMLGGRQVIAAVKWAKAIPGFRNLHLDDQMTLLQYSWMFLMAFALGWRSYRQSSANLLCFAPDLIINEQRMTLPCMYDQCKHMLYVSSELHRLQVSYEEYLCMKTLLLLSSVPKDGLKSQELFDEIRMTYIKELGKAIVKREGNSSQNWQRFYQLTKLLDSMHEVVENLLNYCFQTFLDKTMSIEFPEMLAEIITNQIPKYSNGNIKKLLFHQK
row,Structure (SMILES),Potency [µM]
1,CCSc1nc2sc3c(c2c2nnc(SCC(=O)NCc4ccco4)n12)CCCC3,> 20.6
2,COc1cc2c(C(=O)N3CCN(c4ccccc4)CC3)c(C)oc2cc1Br,> 20.6
3,CCN(CC)C(=O)CSc1nc2ccccc2c(=O)n1CC1CCCCC1,> 20.6
4,COc1cccc(C(=O)OC2CCCN(C)C2)c1 (stereo not given),> 20.6
5,Cc1nc(NS(=O)(=O)c2ccccc2)sc1NC(=O)OCCN(C)C,> 20.6
6,Cn1nnc2c(sc3nc(N4CCOCC4)c4c(c32)CCCC4)c1=O,> 20.6
7,C=CCSc1nnc2n(-c3ccccc3OC)c(=O)c3c4c(sc3n12)CCC4,> 20.6
8,CN(CC(O)COc1ccc(OCC(O)CN(C)C2CCCCC2)cc1)C1CCCCC1 (stereo not given),> 20.6
9,COC(=O)c1c(NC(=O)c2nn(C)cc2Cl)sc2c1CCCC2,> 20.6
10,Cn1ccnc1C(O)c1ccc(OCc2ccccc2)cc1 (stereo not given),> 20.6
11,O=C(NCc1cccnc1)/C(=N\O)c1ccccc1,> 20.6
12,COc1ccc(OC)c2c1CCC2=O,> 20.6
13,CCOC(=O)c1[nH]c2ccc(F)cc2c1NC(=O)CCN1CCSCC1,> 20.6
14,c1ccc2c(N3CCCCC3)nc(N3CCCCC3)nc2c1,> 20.6
15,Cc1cccc(NC(=O)c2c(C)cc(=O)oc2C)n1,> 20.6
16,OCCN(CCO)c1ncnc2c1sc1nc(N3CCOCC3)c3c(c12)CCCC3,> 20.6
17,CC(=Nc1ccc(C)c(C)c1)C1=C(O)CCC1=O,> 20.6
18,CCCCN(CCCC)C(=O)CSc1nnc2n(C)c(=O)c3c4c(sc3n12)CCCC4,> 20.6
19,COc1ccc(C2=CC(c3ccc(C)cc3)n3nnnc3N2)cc1 (stereo not given),> 20.6
20,C=CCn1c(SCC#N)nc2c(c1=O)C(C)(C)Cc1ccccc1-2,> 20.6
21,Cc1ccsc1C1NC(=O)c2c(sc3c2CCCC3)N1 (stereo not given),> 20.6
22,COc1ccc(-n2c(SCC(N)=O)nc3sc4c(c3c2=O)CCN(C)C4)cc1,> 20.6
23,C=CCNc1sc(C(=O)C2CC2)c(N)c1C#N,> 20.6
24,CCCSc1nc(N2CCOCC2)c2c(c1C#N)CCCC2,> 20.6
25,O=C(CN1C(=O)c2ccccc2C1=O)NCc1ccccn1,> 20.6
